Test results reported in PubChem BioAssay.
For some of these results: Entries with a potency or affinity are not part of this list. Activity calls are given as the source filed them.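 How the source made its calls, unless noted: active means earlier screen potentiator hit that boosts the TRPC4 ion channel at some dose, with a dose response; inactive means no potentiation, no dose response, or not a prior hit.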

Experiments:
[1] = tested on: TRPC4 beta (transient receptor potential cation channel C4), mouse; test: activators of mouse TRPC4 channel, confirmation, cell-based, Fluo4 calcium, HEK293 TRPC4beta/mu-opioid, duplicates, 10 µM (AID 2426;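 active means fluorescence ratio normalized to control raised more than 50% in primary screen plus both repeat runs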); conditions: Fluo4 calcium fluorescence, at 10 µM; active compounds read high
[2] = tested on: transient receptor potential cation channel C4 beta (TRPC4), mouse; test: activators of mouse TRPC4 channel, confirmation, cell-based, second round, Fluo4, HEK293 TRPC4beta/mu-opioid, 1 µM (AID 2461;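 active means primary screen active and over 50% activation in each of two duplicate runs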); conditions: Fluo4 calcium fluorescence, at 1 µM; active compounds read high
[3] = tested on: TRPC4 (transient receptor potential cation channel C4 beta), mouse; test: positive allosteric modulators of mouse TRPC4, confirmation, cell-based, second round, Fluo-4, HEK293 TRPC4beta/mu-opioid, 1 µM (AID 2554;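 active means primary screen hit whose fluorescence ratio, in both repeats, exceeds the weak agonist control mean by 3 SD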); conditions: DAMGO EC20, Fluo-4 calcium flux, at 1 µM; active compounds read high
[4] = tested on: TRPC4 beta (transient receptor potential cation channel C4), mouse; test: positive allosteric modulators of mouse TRPC4, confirmation, cell-based, Fluo-4, HEK293 TRPC4beta/mu-opioid (AID 2555;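 active means primary screen hit whose calcium fluorescence ratio, in both repeats, exceeds the weak agonist control mean by 3 SD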); conditions: DAMGO EC20, Fluo-4 calcium flux, at 10 µM; active compounds read high
[5] = target: Short transient receptor potential channel 4 (Mus musculus) (UniProt Q9QUQ5); test: inhibitors of mouse TRPC4 channel, confirmation, cell-based, Fluo4, HEK293 TRPC4beta/mu-opioid (AID 2636;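 active means calcium signal cut by more than 3 SD below the full-agonist control yet still positive, in both repeats and the earlier primary screen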); conditions: DAMGO, Fluo4 calcium flux, at 10 µM; active compounds read high
Short transient receptor potential channel 4 (Mus musculus), sequence (Q9QUQ5 whole entry, looked up): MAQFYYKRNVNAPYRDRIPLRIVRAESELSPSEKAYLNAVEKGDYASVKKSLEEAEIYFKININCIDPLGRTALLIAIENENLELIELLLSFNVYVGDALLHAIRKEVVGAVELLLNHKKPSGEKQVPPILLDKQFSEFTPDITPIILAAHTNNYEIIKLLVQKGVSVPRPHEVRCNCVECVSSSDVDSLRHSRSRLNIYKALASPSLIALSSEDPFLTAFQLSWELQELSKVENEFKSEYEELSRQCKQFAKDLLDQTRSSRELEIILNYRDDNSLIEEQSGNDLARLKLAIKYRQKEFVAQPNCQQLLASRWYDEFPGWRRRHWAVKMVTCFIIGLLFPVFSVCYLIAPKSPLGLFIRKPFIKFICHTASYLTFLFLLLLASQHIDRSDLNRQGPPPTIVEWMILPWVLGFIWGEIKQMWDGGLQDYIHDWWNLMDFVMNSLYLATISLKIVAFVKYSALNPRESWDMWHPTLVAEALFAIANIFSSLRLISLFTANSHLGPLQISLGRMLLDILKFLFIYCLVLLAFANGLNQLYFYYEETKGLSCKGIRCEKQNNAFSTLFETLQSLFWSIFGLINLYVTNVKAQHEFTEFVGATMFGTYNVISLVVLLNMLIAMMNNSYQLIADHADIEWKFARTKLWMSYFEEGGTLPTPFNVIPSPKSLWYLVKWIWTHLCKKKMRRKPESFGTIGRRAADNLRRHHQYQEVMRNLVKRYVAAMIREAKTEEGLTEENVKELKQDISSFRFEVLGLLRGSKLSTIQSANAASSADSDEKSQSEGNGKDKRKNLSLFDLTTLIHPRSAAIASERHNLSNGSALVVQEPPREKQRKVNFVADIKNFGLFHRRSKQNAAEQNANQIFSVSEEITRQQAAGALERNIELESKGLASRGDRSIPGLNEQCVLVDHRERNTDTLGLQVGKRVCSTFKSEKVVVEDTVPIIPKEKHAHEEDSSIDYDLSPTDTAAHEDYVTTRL

[6] = target: Short transient receptor potential channel 4 (Mus musculus) (UniProt Q9QUQ5); test: inhibitors of mouse TRPC4 channel, confirmation, cell-based, second round, Fluo4, HEK293 TRPC4beta/mu-opioid, 1 µM (AID 2637;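 active means calcium signal ratio cut to more than 3 SD under the fully stimulated control mean yet still positive, in both repeats and the primary screen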;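 on inhibition: percent of integrated ratio relative to wells lacking test compound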); conditions: Fluo4 calcium flux, DAMGO, at 1 µM; active compounds read high
[7] = target: Short transient receptor potential channel 4 (Mus musculus) (UniProt Q9QUQ5); test: mouse TRPC4 channel activators, dose response, cell-based, HEK293 TRPC4/mu-opioid, Fluo-4 calcium (AID 434937;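 active means primary screen activator hit with a dose response curve and TRPC4 channel activation at any tested dose; inactive means no activation, no dose response, or not a primary hit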)
[8] = target: Short transient receptor potential channel 4 (Mus musculus) (UniProt Q9QUQ5); test: TRPC4 positive allosteric modulators, dose response, cell-based, HEK293 TRPC4/mu-opioid, Fluo-4 calcium, EC20 DAMGO (AID 434941);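 further: calcium entry triggered by an EC20 dose of DAMGO at the co-expressed mu-opioid receptor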
[9] = target: Short transient receptor potential channel 6 (Mus musculus) (UniProt Q61143); test: inhibition of mouse TRPC6 channel, confirmation, selectivity assay for TRPC4 inhibitor project, cell-based, HEK293, membrane potential dye, duplicate (AID 434948;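 active means active in primary screen and both duplicates, each dropping signal beyond three positive-control SD with fluorescence still positive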); conditions: HEK293 TRPC6, membrane potential dye fluorescence, at 10 µM, stimulated with maximal-effect acetylcholine; active compounds read high
Short transient receptor potential channel 6 (Mus musculus), sequence (Q61143 whole entry, looked up): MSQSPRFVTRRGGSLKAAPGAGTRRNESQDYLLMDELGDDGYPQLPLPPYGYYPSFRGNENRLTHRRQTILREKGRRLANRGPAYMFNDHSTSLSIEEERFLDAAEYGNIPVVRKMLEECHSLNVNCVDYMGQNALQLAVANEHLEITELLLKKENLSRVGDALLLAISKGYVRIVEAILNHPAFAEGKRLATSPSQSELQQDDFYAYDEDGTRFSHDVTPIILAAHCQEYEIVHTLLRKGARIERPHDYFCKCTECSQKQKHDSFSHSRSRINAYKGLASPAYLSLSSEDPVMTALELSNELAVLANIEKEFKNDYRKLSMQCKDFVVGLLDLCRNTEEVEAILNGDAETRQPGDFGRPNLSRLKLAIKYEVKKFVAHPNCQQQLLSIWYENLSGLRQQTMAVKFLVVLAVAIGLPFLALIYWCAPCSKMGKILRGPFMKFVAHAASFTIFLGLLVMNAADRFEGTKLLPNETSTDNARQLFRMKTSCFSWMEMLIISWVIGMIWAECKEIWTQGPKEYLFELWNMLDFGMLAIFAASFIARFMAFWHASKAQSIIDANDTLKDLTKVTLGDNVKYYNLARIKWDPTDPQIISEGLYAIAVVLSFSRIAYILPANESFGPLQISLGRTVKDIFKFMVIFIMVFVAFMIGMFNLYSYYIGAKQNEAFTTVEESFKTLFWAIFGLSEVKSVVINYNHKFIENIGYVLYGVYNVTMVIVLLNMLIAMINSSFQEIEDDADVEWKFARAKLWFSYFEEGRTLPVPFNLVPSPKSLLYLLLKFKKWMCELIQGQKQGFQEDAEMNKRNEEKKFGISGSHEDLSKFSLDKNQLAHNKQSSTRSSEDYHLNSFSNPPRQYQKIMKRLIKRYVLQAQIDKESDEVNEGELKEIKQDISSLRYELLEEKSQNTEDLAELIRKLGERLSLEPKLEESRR

[10] = target: Short transient receptor potential channel 6 (Mus musculus) (UniProt Q61143); test: activation of mouse TRPC6 channel, confirmation, selectivity assay for TRPC4 activator project, cell-based, HEK293, membrane potential dye, duplicate (AID 434950;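 active means membrane potential signal rise above negative control mean plus 3 SD in both duplicates, also active in the earlier TRPC4 screen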); conditions: HEK293 TRPC6, membrane potential fluorescence, at 10 µM; active compounds read high
[11] = target: Short transient receptor potential channel 6 (Mus musculus) (UniProt Q61143); test: TRPC6 potentiation by TRPC4 potentiator hits, confirmation, selectivity assay for TRPC4 potentiator project, HEK293 cells, membrane potential dye, duplicate (AID 434952;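 active means compound raising the membrane signal above positive-control mean plus 3 SD in both repeats, and a primary screen hit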); conditions: HEK293 TRPC6, membrane potential dye fluorescence, at 10 µM, maximal acetylcholine added after compound; active compounds read high
[12] = target: Short transient receptor potential channel 4 (Mus musculus) (UniProt Q9QUQ5); test: calcium flux activators in TRPC4/5HT1a cells, counter-screen for TRPC4 activator project, cell-based, second counter screen, HEK293 TRPC4/5HT1a, Fluo-4 (AID 434977;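 active means calcium signal rise above buffer-control mean plus 5 SD in both duplicates, and also a hit in the primary screen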); conditions: Fluo-4 calcium flux, at 10 µM; active compounds read high
[13] = calcium flux inhibitors in TRPC4/5HT1a cells, confirmation, counter-screen for TRPC4 inhibitor project, cell-based, second counter screen, HEK293 TRPC4/5HT1a, Fluo-4 (AID 434978;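 active means primary screen active whose calcium signal fell more than 3 SD beyond the full-serotonin control mean in both duplicate plates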;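 on outcome: serotonin given first at submaximal then at maximal dose after compound preincubation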); conditions: Fluo-4 calcium flux, at 10 µM, serotonin added to trigger calcium flux; active compounds read high
[14] = tested on: TRPC4 (mouse), co-expressed with 5HT1a in HEK293; test: calcium flux potentiators in TRPC4/5HT1a cells, confirmation, counter-screen for TRPC4 potentiator project, cell-based, second counter screen, HEK293 TRPC4/5HT1a, Fluo-4 (AID 434979;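 active means signal rise over 3 SD above mean of control wells given weak agonist, in both repeats and first screen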); conditions: Fluo-4 calcium flux, at 10 µM, serotonin added at its EC20 dose; active compounds read high
[15] = calcium flux activation in mu-opioid HEK293 cells, confirmation, counter-screen for TRPC4 activator project, cell-based, HEK293 mu-opioid receptor line (AID 449723;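 active means hit in primary screen, with calcium signal over 5 SD above buffer well mean in both duplicates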;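 further: counter screen cells carry the mu-opioid receptor alone and lack TRPC4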); conditions: Fluo-4 calcium fluorescence, at 10 µM; active compounds read high
[16] = calcium flux enhancement in mu-opioid HEK293 cells, confirmation, counter-screen for TRPC4 allosteric potentiator project, cell-based, HEK293 mu-opioid receptor line (AID 449724;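 active means calcium signal rise more than 3 SD above the low-dose agonist control mean, in both duplicate plates and the primary screen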); conditions: Fluo-4 calcium flux, at 10 µM, compound added before EC20 DAMGO stimulus; active compounds read high

Compound | outcome [1] | outcome [2] | outcome [3] | outcome [4] | inhibition [5] | outcome [6] | outcome [7] | outcome [8] | outcome [9] | outcome [10] | outcome [11] | outcome [12] | outcome [13] | outcome [14] | outcome [15] | outcome [16] | inhibition [9] | inhibition [13] | inhibition [6] | outcome [5]
CC1(C)CC2CC(C)(CN2CC(O)COc2ccccc2)C1 (stereo unspecified) | inactive | inactive | inactive | inactive | 86% (active) | inactive | inactive | inactive | inactive | inactive | inactive | inactive | inactive | inactive | inactive | inactive |  |  |  | 
CCCCC(CC)C(=O)Nc1ncc([N+](=O)[O-])s1 (stereo unspecified) | inactive | inactive | inactive | inactive | 81% (active) | inactive | inactive | inactive |  | inactive | inactive | inactive |  | inactive | inactive | inactive | 33.5% (active) | 27.7% (active) |  | 
CC(C)(C)NCc1ccccc1OCc1cccs1 | inactive | inactive | inactive | inactive | 95% (active) |  | inactive | inactive |  | inactive | inactive | inactive |  | inactive | inactive | inactive | 15% (active) | 17.5% (active) | 45% (active) | 
c1ccc2[nH]c(CCCCc3nc4ccccc4[nH]3)nc2c1 | inactive | inactive | inactive | inactive | 85% (active) |  | inactive | inactive | inactive | inactive | inactive | inactive |  | inactive | inactive | inactive |  | 40.6% (active) | 55% (active) | 
CC(=O)N1CCN(c2ccccc2NC(=O)c2cccs2)CC1 | inactive | inactive | inactive | inactive | 76% (active) |  | inactive | inactive | inactive | inactive | inactive | inactive | inactive | inactive | inactive | inactive |  |  | 43% (active) | 
CCCCCC[N+](C)(C)CC/C=C1/c2ccccc2Sc2ccc(Cl)cc21 | inactive | inactive | inactive | inactive | 83% (active) |  | inactive | inactive |  | inactive | inactive | inactive |  | inactive | inactive | inactive | 42.5% (active) | 31.8% (active) | 61% (active) | 
Cc1cc([N+](=O)[O-])ccc1NCc1ccco1 | inactive | inactive | inactive | inactive | 92% (active) | inactive | inactive | inactive | inactive | inactive | inactive | inactive |  | inactive | inactive | inactive |  | 14.5% (active) |  | 
COc1ccccc1CNCc1ccc(OC)c2ccccc12 | inactive | inactive | inactive | inactive | 96% (active) | inactive | inactive | inactive | inactive | inactive | inactive | inactive |  | inactive | inactive | inactive |  | 31% (active) |  | 
C/C(CC(=O)N(C(C)C)C(C)C)=N\NC(=O)COc1ccc(Cl)cc1Cl | inactive | inactive | inactive | inactive | 83% (active) | inactive | inactive | inactive | inactive | inactive | inactive | inactive | inactive | inactive | inactive | inactive |  |  |  | 
COc1ccc(Sc2nc(-c3ccccc3)ncc2C(=O)O)cc1 | inactive | inactive | inactive | inactive | 48% (active) | inactive | inactive | inactive | inactive | inactive | inactive | inactive |  | inactive | inactive | inactive |  | 45.5% (active) |  | 
O=C(C1CCN(CC2CC=CCC2)CC1)N(CCc1ccccc1)Cc1ccccc1 (stereo unspecified) | inactive | inactive | inactive | inactive | 53% (active) | inactive | inactive | inactive |  | inactive | inactive | inactive |  | inactive | inactive | inactive | 32.5% (active) | 40.1% (active) |  | 
NC1=NC2=C(CCCC2)C2(CCCCC2)S1 | inactive | inactive | inactive | inactive | 91% (active) | inactive | inactive | inactive |  | inactive | inactive | inactive |  | inactive | inactive | inactive | 44.5% (active) | 14% (active) |  | 
CN1CCN(Cc2cn[nH]c2-c2ccc(F)cc2F)[C@@H](c2ccccc2)C1 | inactive | inactive | inactive | inactive |  | inactive | inactive | inactive | inactive | inactive | inactive | inactive | inactive | inactive | inactive | inactive |  |  |  | inactive
OC(COc1ccccc1)CN1C2=NCCCN2c2ccccc21 (stereo unspecified) | inactive | inactive | inactive | inactive | 84% (active) | inactive | inactive | inactive | inactive | inactive | inactive | inactive | inactive | inactive | inactive | inactive |  |  |  | 
O=C(COC(=O)c1cccc([N+](=O)[O-])c1)c1ccc2c(c1)OCO2 | inactive | inactive | inactive | inactive | 89% (active) |  | inactive | inactive | inactive | inactive | inactive | inactive |  | inactive | inactive | inactive |  | 25.3% (active) | 59% (active) | 
COC(=O)CSc1nnc(-c2sc3cc(OC)ccc3c2Cl)n1C | inactive | inactive | inactive | inactive | 95% (active) |  | inactive | inactive | inactive | inactive | inactive | inactive | inactive | inactive | inactive | inactive |  |  | 59% (active) | 
